Measured values published in PubChem BioAssay AID504797 (The Scripps Research Institute Molecular Screening Center, 2011).
Some of the results follow. Values without a mark were called inactive. Active and inactive are the calls of the source. No stated cut-off is given here; in the data, active means activation above about 19%; inactive means the rest. Residues, ends and D or L forms follow the SMILES beside them.

The compounds below were run against cAMP-dependent protein kinase type II-beta regulatory subunit (Homo sapiens) (UniProt P31323) (assay: activators of PKA-R2B holoenzyme, confirmation, biochemical, fluorescence polarization, human (AID 504797)). Conditions: PKA-R2B complex, at 11.4 µM, stronger effect = higher value.
cAMP-dependent protein kinase type II-beta regulatory subunit (Homo sapiens), sequence (P31323 whole entry, looked up): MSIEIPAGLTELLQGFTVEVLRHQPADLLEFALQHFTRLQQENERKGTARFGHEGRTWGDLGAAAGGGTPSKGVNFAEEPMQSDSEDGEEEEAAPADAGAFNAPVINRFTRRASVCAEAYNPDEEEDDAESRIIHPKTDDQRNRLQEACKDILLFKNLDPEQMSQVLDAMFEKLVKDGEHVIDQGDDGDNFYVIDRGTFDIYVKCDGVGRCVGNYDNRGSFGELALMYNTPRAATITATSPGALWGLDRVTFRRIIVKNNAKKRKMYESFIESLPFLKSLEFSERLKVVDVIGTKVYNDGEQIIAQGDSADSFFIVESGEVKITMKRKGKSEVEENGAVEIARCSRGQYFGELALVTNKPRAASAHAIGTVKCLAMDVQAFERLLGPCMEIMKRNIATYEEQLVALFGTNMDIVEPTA
Compound `O=C(O)C1=C(C(=O)O)C2CCC1C2` has an activation of -0.5%. With `COc1ccc(C/C(C)=N/NC(=O)c2ccncc2)cc1` the activation was 0.21%. `O=C(CCCN1C(=O)c2cccc3cccc(c23)C1=O)N1CCN(Cc2ccc3c(c2)OCO3)CC1` gave an activation of -2.59%. In the case of `CCCC(=O)Nc1ncnc2c1ncn2[C@@H]1O[C@@H]2OP(=O)(O)OC[C@H]2[C@H]1OC(=O)CCC`, the activation is reported as 36.6% (active). `O=S(=O)(NCCNS(=O)(=O)c1ccccc1)c1ccccc1` gave an activation of 4.44%. `CC(C)(C)c1ccc(C(=O)N2CCC(C(=O)N3CCCCC3)CC2)cc1` was tested, and the activation was -0.14%. Work on `COc1ccc(CC(NC(C)=O)C(=O)NC2CCN(C(=O)c3ccc(Cl)cc3)CC2)cc1` (stereo not drawn) yielded an activation of 2.1%. In the case of `N#Cc1ccccc1CN1C(=O)S/C(=C/c2cccn2-c2cccc(C(=O)O)c2)C1=O`, the activation is reported as 19.4% (active). `COc1cccc(Nc2nnc(SCC(=O)N3CC(C)OC(C)C3)s2)c1` (stereo not drawn) was tested, and the activation was 1.96%. In the case of `CC(C)(C)c1nnc(N/N=C/c2ccc(O)cc2)n(N)c1=O`, the activation is reported as 3.54%. Compound `COc1ccc([N+](=O)[O-])cc1C1NN=C(c2cccc3ccccc23)S1` (stereo not drawn) has an activation of 1.59%. In the case of `O=C(CN(C(=O)CCC(=O)Nc1nccs1)c1ccc(F)cc1)NCc1ccc2c(c1)OCO2`, the activation is reported as 3.19%. `O=C(CNC(=O)c1ccccc1)NCC(=O)OCC(=O)c1ccccc1` (HELM PEPTIDE1{[O=C(c1ccccc1)[*:2]].G.G.[O=C(CO[*:1])c1ccccc1]}$$$$V2.0) showed an activation of 3.61%.
